Measured values as given in PubChem BioAssay (EPA / NIEHS).
Active and inactive are the calls of the source. How the source made its calls: active means hit-call score of the fitted dose curve at least 0.9, where 1 is the maximum; inactive means score below 0.9.

Experiment: ATG_RORE_CIS: Attagene CIS-FACTORIAL HepG2 Assay for human RAR-related Orphan Receptor Element (RORE) (AID 2282959)
Conditions: HepG2 Attagene cis-factorial RORE reporter, mRNA; actives raise or lower the signal
Procedure: ATG_CIS is a cell-based, multiplexed-readout assay that uses HepG2, a human liver cell line, with measurements taken at 24 hours after chemical dosing in a 24-well plate.ATG_RORE_CIS is one of 52 assay component(s) measured or calculated from the ATG_CIS assay. It is designed to make measurements of mRNA induction, a form of inducible reporter, as detected with fluorescence intensity signals by Reverse transcription polymerase chain reaction (RT-PCR) and Capillary electrophoresis technology.Data from the assay component ATG_RORE_CIS was analyzed into 1 assay endpoint. This assay endpoint, ATG_RORE_CIS, was analyzed with bidirectional fitting relative to DMSO as the negative control and baseline of activity. Using a type of inducible reporter, measures of mRNA for gain or loss-of-signal activity can be used to understand the reporter gene at the transcription factor-level as they relate to the gene RORA and RORB and RORC. Furthermore, this assay endpoint can be referred to as a primary readout, because this assay has produced multiple assay endpoints where this one serves a reporter gene function. To generalize the intended target to other relatable targets, this assay endpoint is annotated to the nuclear receptor intended target family, where the subfamily is orphan.
Human liver HepG2 cells are transiently transfected with multiple reporter transcription units (MRTUs) in 6-well plates using FuGene 6 reagent (Roche; 3 ml FuGene/1 mg DNA). The MRTU constructs are regulated by a cis-regulating element (promoter). […] A major difference between the CIS and TRANS system is that in CIS activities of endogenous TFs are measured, whereas the TRANS assay evaluates changes in activities of exogenous, chimeric NR-Gal4 proteins. […] At the end of 24 hour incubation, total RNA was isolated using TriZol reagent (Invitrogen). The isolated RNA is then reverse-transcribed using oligo(dT) primer and Mo-MLV reverse transcriptase (Invitrogen) with DNAse I (Ambion) treatment for 30 min. The one-tenth of the produced cDNA was amplified by PCR using Taq DNA polymerase (Invitrogen) and two reporter sequence-specific primers. The PCR products were fluorescently labeled by primer extension with 6-arboxyfluorescein (6-FAM) 5'-labeled reporter sequence-specific primer (2 min at 95 C, 20 s at 68 C and 10 min at 72 C) and these products were digested with 5U of HpaI (New England Biolabs) for 2h at 37 C. The fragments were purified using Qiaquick PCR columns (Qiagen), analyzed on an ABI 3130xL genetic analyzer (Applied Biosystems) with peak positions identified by using a set of X-rhodamine (ROX)-labeled MapMarker1000 molecular weight standards (BioVentures). The raw capillary electrophoresis data was processed using Attagraph software (Attagene).

outcome, inactive:
Oc1ccc(Cl)cc1C1CCCC1, COc1cccc(OC)c1C(=O)O, O=C(O)/C=C/C(=O)O, CCC(C)=NO, C[Si](C)(C)O[Si](C)(C)O[Si](C)(C)C, NC(=O)c1ccc(N)cc1, COC(=O)[C@]1(C)CCC[C@@]2(C)[C@H]1CC=C1C=C(C(C)C)CC[C@@H]12, CC/C=C\CCCCCO, Cc1ccccc1S(=O)(=O)O, NC(N)=Nc1nc(CSCCC(N)=NS(N)(=O)=O)cs1, [O-][n+]1ccc(Cl)cc1, O=C1NC(=O)C2CC=CCC12 (stereo not given), CC(C)CC(=O)O, CCCC(=O)OC, CCCC(=O)OC/C=C(\C)CCC=C(C)C, O=C(C1CCCCC1)N1CC(=O)N2CCc3ccccc3C2C1 (stereo not given), Cc1ccccc1S(N)(=O)=O, C=CCOC(=O)C(=C)C, CCCCCCCCCCCCCC, CO[Si](CCCNCCN)(OC)OC, c1cc[c]([Bi]([c]2ccccc2)[c]2ccccc2)cc1, COc1c2occc2cc2ccc(=O)oc12, CC/C=C\CCO, CN(C)CCC(c1ccc(Cl)cc1)c1ccccn1 (stereo not given), CCCN[C@H]1CCc2nc(N)sc2C1, CC1=C(CC(=O)O)c2cc(F)ccc2/C1=C\c1ccc(S(C)=O)cc1 (stereo not given), COc1ccc2ccccc2c1, O=C(OCc1ccccc1)c1ccccc1, OCCc1ccccn1, CC[N+](CC)(CC(=O)Nc1c(C)cccc1C)Cc1ccccc1, CCC(C)(CCC(C)C)C(=O)O (stereo not given), C=C1CC[C@H]2C[C@@H]1C2(C)C, O=C(Oc1ccccc1)c1ccccc1, C[C@H]1C[C@H]2[C@@H]3CCC4=CC(=O)C=C[C@]4(C)[C@@]3(F)[C@@H](O)C[C@]2(C)[C@@]1(O)C(=O)CO, CN(C)N=Nc1ccccc1, O=C(O)c1ccccc1C(=O)O, CCCCOC(=O)COc1ccc(Cl)cc1Cl, COC(OC)C(C)c1ccccc1 (stereo not given), COCCCN, CC(=O)CCc1ccccc1
